Our source for the Potency values is PubChem BioAssay (NCATS).

Structures are written as SMILES. Inconclusive results are not listed. A call without a number means that no potency is given here. Calls of active or inactive are those of the source. The call rests on the fitted dose curve; in most records, active means well fitted inhibition curve with a large enough effect; inconclusive means small, poorly fitted or top-dose-only effect; inactive means no such curve, though single readings can be large or run the other way.
Potency means the concentration at half of the fitted maximal effect.

This experiment is described as follows: S16 Schwann cell PMP22 intronic element firefly luciferase assay (AID 624032). Further: nearly all actives have a fitted effect of over 30% in size. The settings on record: S16 rat Schwann cells, PMP22 element FLuc, 24 h; series mostly up to 57.5 µM. The method in brief: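 Luciferase reporter of PMP22 intronic-element expression in stably transfected S16 rat Schwann cells, read by ONE-Glo luminescence after 24 h compound exposure at 37 C. Activity scaled between DMSO (0%) and positive-control PTC124; concentration-effect curves quality-classified.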
Consider `CC(=O)N[C@@H](CCC(=O)O)C(=O)O`, for which the Potency entry was “inactive”. Take `N#CCC(=O)NN`: the Potency entry is “inactive”.

`CCC(C(=O)OCCOCCN(CC)CC)c1ccccc1` (centres undefined): the Potency entry was “inactive”.

`OCc1ccccn1`: the Potency entry is “inactive”.

On to `CCOC(=O)c1c(N)sc2c1CCN(Cc1ccccc1)C2`, for which the Potency is 36.1 µM (active). With `CCN(CC)CCNC(=O)COc1ccc(OC)cc1`, the Potency entry was “inactive”. For the compound `CCCCCCCCNC(C)C(O)c1ccc(SC(C)C)cc1` (centres undefined), the Potency is 22.8 µM (active). In the case of `O=C(O)c1ccc(S(=O)(=O)N(Cl)Cl)cc1`, the Potency result is “inactive”. Consider `Cc1cccc(C)c1NC(=O)c1ccccc1C(=O)O`, for which the Potency result is “inactive”.

For `COc1ccc(CCN(C)CCCN2CCc3cc(OC)c(OC)cc3CC2=O)cc1OC`, the Potency result is “inactive”. In the case of `CC(=O)Oc1ccc(C)cc1`, the Potency entry was “inactive”. As to `C[N+]1(C)CCC(=C(c2ccccc2)c2ccccc2)CC1`, the Potency result is “inactive”. Take `CC(=O)NC(=O)c1ccccc1O`: the Potency result was “inactive”. Take `Cc1cc(NS(=O)(=O)c2ccc(N)cc2)nc(C)n1`: the Potency entry was “inactive”. Take `CC(C)CCCC(C)N` (centres undefined): the Potency entry was “inactive”. Turning to `FC1(F)C(F)(F)C(F)(F)C2(F)C(F)(F)C(F)(F)C(F)(F)C(F)(F)C2(F)C1(F)F` (centres undefined), the Potency result is “inactive”. With `Cc1ccc(S(=O)(=O)NC(=O)NC2CCCC2)cc1`, the Potency entry is “inactive”. In the case of `CCCc1ncc(C[n+]2ccccc2C)c(N)n1`, the Potency entry was “inactive”.

On to `CC(=O)Nc1ccc(S(=O)(=O)Nc2ccc([N+](=O)[O-])cc2)cc1`, for which the Potency result is “inactive”. `CN1CCN(c2c(F)cc3c(=O)c(C(=O)O)cn4c3c2SCC4)CC1`: the Potency result is “inactive”.

For `CN(C)C(=O)Nc1ccc(Cl)c(Cl)c1`, the Potency entry was “inactive”. With `CC[N+](C)(CC)CCOC(=O)C(O)(c1ccccc1)C1CCCCC1` (centres undefined), the Potency entry is “inactive”. In the case of `CNCCc1ccccn1`, the Potency result is “inactive”. For `COc1ccc(CN(CCN(C)C)c2ncccn2)cc1`, the Potency entry was “inactive”. For `CC(C)(C)NC[C@H](O)COc1cccc2c1CCCC2=O`, the Potency result was “inactive”. As to `Cc1cccc(C)c1NC(=O)CN1CCCCCC1`, the Potency result was “inactive”. With `OC1C(O)C(O)C(O)C(O)C1O` (centres undefined), the Potency result was “inactive”.

In the case of `CC(=O)Nc1ccc(OC(=O)c2ccccc2OC(C)=O)cc1`, the Potency is 32.2 µM (active). Turning to `CC(=O)Nc1ccc(OCC(O)CNC(C)C)cc1` (centres undefined), the Potency result was “inactive”. `NS(=O)(=O)c1ccc(Cl)c(S(N)(=O)=O)c1`: the Potency result is “inactive”. Take `COc1cc(NS(=O)(=O)c2ccc(N)cc2)ncn1`: the Potency result was “inactive”. In the case of `CC(=O)OCC(=O)[C@H]1CC[C@H]2[C@@H]3CCC4=CC(=O)CC[C@]4(C)[C@H]3CC[C@]12C`, the Potency entry was “inactive”. Consider `Cc1nc(-c2ccc(Cl)cc2)oc1COC(C)(C)C(=O)O`, for which the Potency result is “inactive”. The result for `N=C(N)N1CCc2ccccc2C1` reads “inactive”.
